# Measurements published in the supplement of paper PMC10037445.
# Where “and” joins values, the source holds several entries; their conditions need not be identical. Equal values may be shown once. In all, about 2,900 compounds were measured (“NF-kB SEAP reporter activity, fold change vs agonist alone”: median about 0.99, highest 2% from about 2.6 on). This excerpt belongs to a sample that is enriched for the highest values.
# Columns and labels:
# RAW-Dual [1] = test: NF-kB SEAP reporter activity, fold change vs agonist alone; higher = enhanced NF-kB activity; conditions: library stock concentration (final ~1000-fold dilution): 10 mM
# Method in brief: (§1)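 RAW-Dual macrophages (50,000 cells/well in DMEM, 384-well plates) received 50 nL of library stock by pin tool, then a PRR agonist 1 h later, and were kept at 37 °C, 5% CO2. After 20 hours, supernatant was read for IRF by QuantiLuc luminescence and for NF-κB by QuantiBlue absorbance at 620 nm. Reporter activity is fold change over agonist-alone wells. Cytotoxic wells had IncuCyte confluency below 70% of agonist controls in both mask sets.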
# RAW-Dual [2] = test: NF-kB SEAP reporter activity, fold change vs agonist alone; cytotoxicity flag (confluency mask): cytotoxic (confluency <70% of control); higher = enhanced NF-kB activity
# Method in brief: as §1
# RAW-Dual [3] = test: NF-kB SEAP reporter activity, fold change vs agonist alone; cytotoxicity flag (confluency mask): not cytotoxic; higher = enhanced NF-kB activity
# Method in brief: as §1
# [4] = cytotoxicity flag (confluency mask): not cytotoxic, agonist: Imiquimod (TLR7) […]
# [5] = cytotoxicity flag (confluency mask): not cytotoxic, agonist: MPLA (TLR4) […]
# [6] = agonist: ODN 1826 (TLR9) 0.5 ug/mL
# [7] = agonist: Pam2CSK4 (TLR2/6) 0.1 ug/mL
# [8] = agonist: Pam3CSK4 (TLR2/1) 0.1 ug/mL
# [9] = cytotoxicity flag (confluency mask): cytotoxic (confluency <70% of control), agonist: MPLA (TLR4) […]
# [10] = cytotoxicity flag (confluency mask): cytotoxic (confluency <70% of control), agonist: Imiquimod (TLR7) […]
compound,measurement,setting,value
Cn1cc(Nc2nccc(N3CC4CCC(C3)N4C(=O)C3CC3(F)F)n2)cn1 (stereo unspecified),NF-kB SEAP reporter activity,RAW-Dual [1]; [4],1.19
same,NF-kB SEAP reporter activity,RAW-Dual [1]; [5],0.995
CC(NCCC(c1ccccc1)c1ccccc1)c1ccccc1.Cl (stereo unspecified) (library stock concentration (final ~1000-fold dilution): 10 mM),NF-kB SEAP reporter activity,RAW-Dual [2]; agonist: LPS (TLR4) 0.1 ug/mL,1.18
same,NF-kB SEAP reporter activity,RAW-Dual [2]; [6],0.723
same,NF-kB SEAP reporter activity,RAW-Dual [2]; [7],0.754
same,NF-kB SEAP reporter activity,RAW-Dual [2]; [8],0.637
CC(NCCC(c1ccccc1)c1ccccc1)c1ccccc1.Cl (stereo unspecified),NF-kB SEAP reporter activity,RAW-Dual [1]; [9],1.24
CCCCCCCCCCCC(CC1OC(=O)C1CCCCCC)OC(=O)C(CC(C)C)NC=O (stereo unspecified),NF-kB SEAP reporter activity,RAW-Dual [1]; [4],0.823
same,NF-kB SEAP reporter activity,RAW-Dual [1]; [5],0.902
CCCCCCCCCCCC(CC1OC(=O)C1CCCCCC)OC(=O)C(CC(C)C)NC=O (stereo unspecified) (library stock concentration (final ~1000-fold dilution): 10 mM),NF-kB SEAP reporter activity,RAW-Dual [3]; agonist: LPS (TLR4) 0.1 ug/mL,1.07
same,NF-kB SEAP reporter activity,RAW-Dual [3]; [6],1.02
same,NF-kB SEAP reporter activity,RAW-Dual [3]; [7],0.959
same,NF-kB SEAP reporter activity,RAW-Dual [3]; [8],0.978
CN(C)C/C=C/C(=O)Nc1ccc(C(=O)Nc2cccc(Nc3ncc(Cl)c(-c4c[nH]c5ccccc45)n3)c2)cc1.Cl.Cl,NF-kB SEAP reporter activity,RAW-Dual [1]; [10],0.142
same,NF-kB SEAP reporter activity,RAW-Dual [1]; [9],0.258
CN(C)C/C=C/C(=O)Nc1ccc(C(=O)Nc2cccc(Nc3ncc(Cl)c(-c4c[nH]c5ccccc45)n3)c2)cc1.Cl.Cl (library stock concentration (final ~1000-fold dilution): 10 mM),NF-kB SEAP reporter activity,RAW-Dual [2]; agonist: LPS (TLR4) 0.1 ug/mL,0.242
same,NF-kB SEAP reporter activity,RAW-Dual [2]; [6],0.189
same,NF-kB SEAP reporter activity,RAW-Dual [2]; [7],0.0773
same,NF-kB SEAP reporter activity,RAW-Dual [2]; [8],0.176
N#Cc1ccnc(N2C(=O)CCC2C(=O)N(c2cncc(F)c2)C(C(=O)NC2CC(F)(F)C2)c2ccccc2Cl)c1 (stereo unspecified) (library stock concentration (final ~1000-fold dilution): 10 mM),NF-kB SEAP reporter activity,RAW-Dual [3]; agonist: LPS (TLR4) 0.1 ug/mL,1.37
same,NF-kB SEAP reporter activity,RAW-Dual [3]; [6],1.16
same,NF-kB SEAP reporter activity,RAW-Dual [3]; [7],0.753
same,NF-kB SEAP reporter activity,RAW-Dual [3]; [8],0.775
N#Cc1ccnc(N2C(=O)CCC2C(=O)N(c2cncc(F)c2)C(C(=O)NC2CC(F)(F)C2)c2ccccc2Cl)c1 (stereo unspecified),NF-kB SEAP reporter activity,RAW-Dual [1]; [4],1.14
same,NF-kB SEAP reporter activity,RAW-Dual [1]; [5],1.16
CCCC(=O)OCOC(=O)C1=C(C)NC(C)=C(C(=O)OC)C1c1cccc(Cl)c1Cl (stereo unspecified) (library stock concentration (final ~1000-fold dilution): 10 mM),NF-kB SEAP reporter activity,RAW-Dual [3]; agonist: LPS (TLR4) 0.1 ug/mL,0.954
same,NF-kB SEAP reporter activity,RAW-Dual [3]; [6],1.19
same,NF-kB SEAP reporter activity,RAW-Dual [3]; [7],0.911
same,NF-kB SEAP reporter activity,RAW-Dual [3]; [8],1.1
CCOC(=O)C1=C(COCCN)NC(C)=C(C(=O)OC)C1c1ccccc1Cl.O=S(=O)(O)c1ccccc1 (stereo unspecified) (library stock concentration (final ~1000-fold dilution): 10 mM),NF-kB SEAP reporter activity,RAW-Dual [2]; agonist: LPS (TLR4) 0.1 ug/mL,2.27
same,NF-kB SEAP reporter activity,RAW-Dual [2]; [6],0.532
same,NF-kB SEAP reporter activity,RAW-Dual [2]; [7],0.907
same,NF-kB SEAP reporter activity,RAW-Dual [2]; [8],0.924
CCOC(=O)C1=C(C)NC(C)=C(C(=O)OC)C1c1cccc(Cl)c1Cl (stereo unspecified),NF-kB SEAP reporter activity,RAW-Dual [1]; [4],1.53
same,NF-kB SEAP reporter activity,RAW-Dual [1]; [5],0.952
CCOC(=O)C1=C(C)NC(C)=C(C(=O)OC)C1c1cccc(Cl)c1Cl (stereo unspecified) (library stock concentration (final ~1000-fold dilution): 10 mM),NF-kB SEAP reporter activity,RAW-Dual [3]; agonist: LPS (TLR4) 0.1 ug/mL,0.607
same,NF-kB SEAP reporter activity,RAW-Dual [3]; [6],0.648
same,NF-kB SEAP reporter activity,RAW-Dual [3]; [7],0.408
same,NF-kB SEAP reporter activity,RAW-Dual [3]; [8],0.423
COC(=O)C1=C(C)NC(C)=C(C(=O)OC)C1c1ccccc1[N+](=O)[O-] (library stock concentration (final ~1000-fold dilution): 10 mM),NF-kB SEAP reporter activity,RAW-Dual [3]; agonist: LPS (TLR4) 0.1 ug/mL,2.15
same,NF-kB SEAP reporter activity,RAW-Dual [3]; [6],1.42
same,NF-kB SEAP reporter activity,RAW-Dual [3]; [7],1.5
same,NF-kB SEAP reporter activity,RAW-Dual [3]; [8],1.37
COC(=O)C1=C(C)NC(C)=C(C(=O)OC)C1c1ccccc1[N+](=O)[O-],NF-kB SEAP reporter activity,RAW-Dual [1]; [4],1.59
same,NF-kB SEAP reporter activity,RAW-Dual [1]; [5],1.35
CCCC(=O)OCOC(=O)C1=C(C)NC(C)=C(C(=O)OC)C1c1cccc(Cl)c1Cl (stereo unspecified),NF-kB SEAP reporter activity,RAW-Dual [1]; [4],1.02
same,NF-kB SEAP reporter activity,RAW-Dual [1]; [5],0.958
CCOC(=O)C1=C(COCCN)NC(C)=C(C(=O)OC)C1c1ccccc1Cl.O=S(=O)(O)c1ccccc1 (stereo unspecified),NF-kB SEAP reporter activity,RAW-Dual [1]; [10],2.53
same,NF-kB SEAP reporter activity,RAW-Dual [1]; [9],2.58
CCOC(=O)C1=C(COCCN)NC(C)=C(C(=O)OC)C1c1ccccc1Cl (stereo unspecified) (library stock concentration (final ~1000-fold dilution): 10 mM),NF-kB SEAP reporter activity,RAW-Dual [2]; agonist: LPS (TLR4) 0.1 ug/mL,2.23 and 2.05
same,NF-kB SEAP reporter activity,RAW-Dual [2]; [6],0.736 and 1.01
same,NF-kB SEAP reporter activity,RAW-Dual [2]; [7],0.785 and 0.751
same,NF-kB SEAP reporter activity,RAW-Dual [2]; [8],0.888 and 1.41
COC(=O)C1=C(C)NC(C)=C(C(=O)OCC(C)C)C1c1ccccc1[N+](=O)[O-] (stereo unspecified) (library stock concentration (final ~1000-fold dilution): 10 mM),NF-kB SEAP reporter activity,RAW-Dual [3]; agonist: LPS (TLR4) 0.1 ug/mL,0.885
same,NF-kB SEAP reporter activity,RAW-Dual [3]; [6],0.605
same,NF-kB SEAP reporter activity,RAW-Dual [3]; [7],0.675
same,NF-kB SEAP reporter activity,RAW-Dual [3]; [8],0.706
COC(=O)C1=C(C)NC(C)=C(C(=O)OCC(C)C)C1c1ccccc1[N+](=O)[O-] (stereo unspecified),NF-kB SEAP reporter activity,RAW-Dual [1]; [4],0.706
same,NF-kB SEAP reporter activity,RAW-Dual [1]; [5],0.773
CCC1OC(=O)C(C)C(OC2CC(C)(OC)C(O)C(C)O2)C(C)C(OC2OC(C)CC(N(C)C)C2O)C(C)(OC)CC(C)C(=O)C(C)C(O)C1(C)O (stereo unspecified) (library stock concentration (final ~1000-fold dilution): 10 mM),NF-kB SEAP reporter activity,RAW-Dual [3]; agonist: LPS (TLR4) 0.1 ug/mL,0.99
same,NF-kB SEAP reporter activity,RAW-Dual [3]; [6],0.929
same,NF-kB SEAP reporter activity,RAW-Dual [3]; [7],0.942
same,NF-kB SEAP reporter activity,RAW-Dual [3]; [8],0.932
CCC1OC(=O)C(C)C(OC2CC(C)(OC)C(O)C(C)O2)C(C)C(OC2OC(C)CC(N(C)C)C2O)C(C)(OC)CC(C)C(=O)C(C)C(O)C1(C)O (stereo unspecified),NF-kB SEAP reporter activity,RAW-Dual [1]; [4],0.947
same,NF-kB SEAP reporter activity,RAW-Dual [1]; [5],0.96
CC(=O)C1CCC2C3CC=C4CC(O)CCC4(C)C3CCC12C (stereo unspecified) (library stock concentration (final ~1000-fold dilution): 10 mM),NF-kB SEAP reporter activity,RAW-Dual [3]; agonist: LPS (TLR4) 0.1 ug/mL,1.1
same,NF-kB SEAP reporter activity,RAW-Dual [3]; [6],0.897
same,NF-kB SEAP reporter activity,RAW-Dual [3]; [7],0.904
same,NF-kB SEAP reporter activity,RAW-Dual [3]; [8],0.972
CC(=O)C1CCC2C3CC=C4CC(O)CCC4(C)C3CCC12C (stereo unspecified),NF-kB SEAP reporter activity,RAW-Dual [1]; [4],1.07
same,NF-kB SEAP reporter activity,RAW-Dual [1]; [5],1.3
